Assay outcomes as filed in PubChem.
HCMV UL50-53 inh: inhibitors of HCMV UL50-UL53 nuclear egress complex interaction; HTRF UL50-UL53 interaction, normalized percent inhibition; inhibition, % (test concentration not listed); hit rate 0.15% among 190,000; AID 1918969; in the data active = inhibition above about 27%, passing the limit was not always enough
Sa growth 42C: inhibitors of Staphylococcus aureus growth at 42 °C; S. aureus RN4220 growth, OD600, 20 h; hits give low values; relative growth, % (concentration not given with the values); hit rate 0.53% among 170,000; AID 720641;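 active = relative growth at most 50% at the other temperature and 20+ points below 30 °C, or under 10% at both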
S aureus helic: S. aureus DNA helicase inhibition; hit rate 0.05% among 120,000; inhibition, % (concentration not given with the values); purified S. aureus helicase, fluorescence unwinding assay; AID 485395; in the data active = inhibition above about 25%, passing the limit was not always enough;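 also: 0% = mean of negative control wells and 100% = mean of positive control wells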
* hit, by the source's call; x = no result shown; ! = a repeat was not active. Many of the other results were omitted from the sample, so hits are more common in it than they were.

SMILES	HCMV UL50-53 inh	Sa growth 42C	S aureus helic
COc1cccc(C(=O)Cn2c(=O)n(CCc3ccccc3)c(=O)c3cc(OC)c(OC)cc32)c1	x	101.8	9.0
CN1c2ccc(Cl)cc2-c2nc(SCC(=O)NC3CCCCC3)ncc2S1(=O)=O	-16.9	x	x
O=C(NCC(=O)N1CCN(S(=O)(=O)c2ccccc2)CC1)c1ccc(Cl)cc1	10.6	85.3	-3.0
CC1CCN(C(=O)CSc2nc(-c3ccccc3)nc3cc(=O)[nH]n23)CC1	-36.3	x	x
CCn1c(O)c(C2=c3cc(Cl)ccc3=NC2=O)c2ccccc21	-16.9	92.8	-13.0
NS(=O)(=O)c1ccc(Nc2c3c(nc4ccc(Cl)cc24)CCC3)cc1	-1.6	124.1	4.0
COc1ccc(NCC(=O)N/N=C/c2c(C)nn(-c3ccccc3)c2N2CCCC2)cc1	-4.2	105.5	-12.0
CC1c2cccc(O)c2C(O)=C2C(=O)[C@]3(O)C(O)=C(C(N)=O)C(=O)[C@@H](N(C)C)[C@@H]3C[C@@H]21 (stereo partly specified)	-70.4	x	x
Cn1c(-c2ccccc2)cc(C=Nc2ccccc2)c1O	x	4.0*	1.0
CN(c1ccccc1)S(=O)(=O)c1ccc(C(=O)O)cc1	9.6	90.8	25.0
Cc1ccc(/C(C#N)=C\c2cccs2)cc1	-4.5	93.2	8.0
COc1ccc(-n2ccc(O)c(Cc3ccc(Cl)cc3)c2=O)cc1	-5.3	x	x
CN(C)CCOc1ccc(/C(=C(/CCCl)c2ccccc2)c2ccccc2)cc1	-27.2	7.1*!	x
CC(C)N(Cc1ccccc1)S(=O)(=O)c1ccc(C(=O)Nc2nnc(-c3cccs3)o2)cc1	5.4	7.3*	-7.0
Cc1cccc(C(=O)Nc2cc3c(cc2C)n(C)c(=O)n3C)c1	x	79.6	x
O=C1c2ccccc2C(=O)c2sccc21	-208.4	1.6*	-18.0
Cc1nn(C)c2nc(OCC(=O)NC3CCCC3)cc(C(F)(F)F)c12	-31.7	x	x
CN1/C(=C\C(=O)c2ccccc2)c2ccccc2CC1(C)C	-15.4	102.0	-1.0
CCCn1nc(C(=O)N2CCc3ccccc32)c2ccccc2c1=O	-17.1	45.6*	-6.0
CC1CCCCN1C(=O)CSc1nc2ccccc2c(=O)n1Cc1ccc(C(=O)NCc2ccco2)cc1 (stereo unspecified)	1.8	95.2	x
COC(c1cccs1)c1c(C)[nH]c2ccccc12 (stereo unspecified)	-5.2	2.0*	-8.0
N#CC(C#N)=NNc1ccc2c(c1)OCCO2	-61.5	-0.1*	21.0
C=CCc1cc(C=C2C(=O)NC(=O)NC2=O)cc(OC)c1OC	59.8*	98.8	-11.0
Cc1[nH]c2ccccc2c1C(c1ccncc1)N1CCN(C)CC1 (stereo unspecified)	-5.1	x	-27.0
N#C/C(=C\c1ccco1)c1ccc(Cl)cc1	-8.6	49.1*	x
SMILES	HCMV UL50-53 inh	Sa growth 42C	S aureus helic
CC[C@@H]1OC(=O)C[C@H](O)[C@@H](C)[C@@H](O[C@@H]2O[C@H](C)[C@@H](O[C@H]3C[C@@](C)(O)[C@@H](O)[C@H](C)O3)[C@H](N(C)C)[C@H]2O)[C@@H](C=O)C[C@@H](C)C(=O)/C=C/C(C)=C\[C@@H]1CO[C@H]1O[C@@H](C)[C@H](O)[C@H](OC)[C@@H]1OC	-30.7	-1.0*	x
O=C(NCCc1ccc(Cl)cc1)C(Cc1ccccc1)NS(=O)(=O)c1cccc2cccnc12 (stereo unspecified)	-28.7	x	x
Cn1cc(Cl)c(C2NN=C(SCC(=O)Nc3ccccc3)S2)n1 (stereo unspecified)	4.2	108.5	x
Cc1ccc(OCC(=O)Nc2cccc3ccc(C)nc23)c(C)c1	-3.6	98.6	x
Oc1ccc2ccccc2c1C=NCc1cccnc1	-7.5	71.9	x
CCCNc1cc(C)nc2c(-c3ccc(Cl)cc3)c(C(F)(F)F)nn12	-2.7	x	x
Oc1ccc(NC(=S)Nc2ccc(O)cc2)cc1	-11.4	136.6	18.0
CCCN(CCC)S(=O)(=O)c1ccc(C(=O)Nc2nnc(-c3cccc(OC)c3)o2)cc1	35.9	0.1*	-21.0
COc1cc(Nc2ncc3c(n2)CCN(S(=O)(=O)c2ccc(C)cc2)C3)cc(OC)c1	-11.6	x	x
S=C=Nc1ccc(N=C=S)cc1	-44.1	x	x
Cn1cc(C(=O)N2CCCCC2)c2[nH]c(=O)n(-c3ccccc3)c(=O)c21	-32.5	x	x
COC(=O)c1c(C)sc(-c2c(-c3ccc(Br)cc3)[nH]c3[nH]c(=O)[nH]c(=O)c23)c1O	-8.8	x	x
COc1cccc(-c2nnc(NC(=O)c3ccc(S(=O)(=O)N4CCCCC4C)cc3)o2)c1 (stereo unspecified)	x	2.4*	4.0
C=C1c2cccc(O)c2C(O)=C2C(=O)[C@]3(O)C(O)=C(C(N)=O)C(=O)[C@@H](N(C)C)[C@@H]3[C@@H](O)[C@H]12	36.3	0.1*	x
CCc1nnc(NC(=O)c2ccc(S(=O)(=O)N(C)C)cc2)o1	-38.4	78.8	0.0
COc1ccc(OCc2nc(-c3ccc4c(c3)[nH]c(=O)c(=O)n4C)no2)cc1	7.8	x	x
FC(F)Sc1ccc(N=C=S)cc1	-22.8	-0.8*	3.0
Cc1[nH]c2ccccc2c1C(Nc1ccccn1)c1cccs1 (stereo unspecified)	-12.3	x	1.0
C=CCc1cc(/C=C2\C(=O)NC(=S)N(c3ccc(CC)cc3)C2=O)cc(OC)c1OCC(=O)O	-1.8	x	x
O=C(O)/C=C/C(=O)c1ccccc1	-11.2	124.2	5.0
